IL-1B inflam inh: inflammasome signaling inhibition, IL-1 beta readout; THP-1 LPS/ATP IL-1B secretion, AlphaLISA, 16 h; stronger effect = lower value; activity change, % at 57.5 µM; 360,000 tested, 4.7% active; AID 743279; in the data active = activity change below about -50%; inconclusive = mostly about -30% to -49%
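Secreted IL-1B measured by AlphaLISA bead assay after 16 h compound exposure of THP-1 cells; compounds (final up to 57.5 uM) added 1 h before LPS (250 ng/mL) and ATP (1.25 mM) stimulation; lower signal means less secretion.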
ELG1 repair inh: blocks ELG1-dependent DNA repair in HEK293T cells; Potency, µM (doses to about 46.1 µM), usual class: inhibitors; HEK293T ELG1-luciferase reporter, luminescence, 16 h; DNA damage induced by 5-fluorouridine; AID 504467; 330,000 tested, 2.3% active; note: nearly all actives have a fitted effect of over 55% in size
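Overnight (16 hr) co-exposure of 2,000 cells/well to 5-fluorouridine and compound at 37 °C preceded detection. Luciferase was quantified via ONE-Glo luminescence; loss of signal denotes inhibition.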
RORg inh: ROR gamma (mouse) transcription inhibition; P51450; Drosophila S2 Gal4-RORgamma UAS-luciferase reporter, 20 h; Potency, µM (top dose mostly 53.6 µM), usual class: inhibitors; 310,000 tested, 5.4% active; note: nearly all actives have a fitted effect of over 60% in size
Target sequence (P51450 whole entry, looked up, the tested form may be a part): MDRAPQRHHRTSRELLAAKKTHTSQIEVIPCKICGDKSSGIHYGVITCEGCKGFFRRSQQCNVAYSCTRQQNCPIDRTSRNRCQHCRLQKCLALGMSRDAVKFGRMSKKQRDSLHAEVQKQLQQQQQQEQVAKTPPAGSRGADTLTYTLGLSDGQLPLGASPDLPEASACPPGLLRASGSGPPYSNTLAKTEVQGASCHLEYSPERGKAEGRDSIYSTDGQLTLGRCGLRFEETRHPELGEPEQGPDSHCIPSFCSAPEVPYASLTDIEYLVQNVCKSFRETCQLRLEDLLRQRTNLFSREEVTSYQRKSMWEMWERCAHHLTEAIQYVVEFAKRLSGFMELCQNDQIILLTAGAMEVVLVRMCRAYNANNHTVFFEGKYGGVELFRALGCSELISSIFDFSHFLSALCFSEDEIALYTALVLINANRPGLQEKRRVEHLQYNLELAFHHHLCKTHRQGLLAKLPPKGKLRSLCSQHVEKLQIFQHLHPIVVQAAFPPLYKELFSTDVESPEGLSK
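Luminescence from a UAS-regulated Photinus luciferase reporter in stably transfected Drosophila Schneider cells is measured; decreased signal marks ROR gamma inhibition. Fusion expression is induced by 700 uM copper sulfate for 20 hr.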
TDP1 cell noCPT: qHTS for Inhibitors of human tyrosyl-DNA phosphodiesterase 1 (TDP1): qHTS in cells in absence of CPT | DT40 Tdp1-/- hTDP1 cells, no CPT, ATP luminescence, 48 h | Potency, µM (highest dose often 46.2 µM), hits mostly inhibitors | 420,000 tested, 15% active | AID 686978, 2013; note: nearly all actives have a fitted effect of over 55% in size
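Compound effects on proliferation are scored in DT40 Tdp1-/-;hTDP1 cells in the absence of CPT. ATP levels (CellTiter-Glo luminescence) are recorded after a ≥48 hr, 37 °C incubation.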
Gal4-VP16 FLuc: inhibits Gal4-VP16 luciferase reporter, ROR gamma counter-screen | Drosophila S2 Gal4-VP16 UAS-luciferase, luminescence, 20 h | Potency, µM (series often up to 53.6 µM), actives largely listed as inhibitors | 310,000 tested, 3.5% active | AID 2546;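 note: Gal4-VP16 expression switched on by copper sulfate through the metallothionein promoter; nearly all actives have a fitted effect of over 50% in size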
TDP1 cell CPT: DT40-hTDP1 cell growth loss with CPT. chicken DT40 Tdp1-/-;hTDP1 cells + 20 nM CPT, ATP luminescence, 48 h. Potency, µM (doses to about 46.2 µM), actives largely listed as inhibitors. 420,000 tested, 12% active; note: nearly all actives have a fitted effect of over 55% in size
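Cell growth measured by CellTiter-Glo luminescence after a minimum 48 h, 37 C compound exposure with 20 nM CPT in Tdp1-knockout DT40 cells stably expressing hTDP1, seeded 400/well; qHTS titration format.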
A number is an active result; 0 = inactive; ? = inconclusive; - = not tested or not shown; [ ] = another dose, or the depositor's remark. Shown are actives, neighbours in structure and some others; about 21% of the full set was active somewhere. Unless noted, calls come from the whole dose curve; as a rule, active = well fitted curve in the direction sought with a large enough effect; inconclusive = small, poorly fitted or top-dose-only effect, or another doubt; inactive = no such curve, though single readings can be large; an effect the other way counts as inactive or inconclusive.

SMILES | IL-1B inflam inh | ELG1 repair inh | RORg inh | TDP1 cell noCPT | Gal4-VP16 FLuc | TDP1 cell CPT
Cc1[nH]c2ccccc2c1C1(O)C(=O)N(C(C)C)c2ccccc21 (stereo unspecified) | 0 | 0 | 0 | 0 | 0 | 0
COCCN(Cc1cc2cc3c(cc2nc1Cl)OCO3)C(=O)Nc1ccccc1OC | 0 | ? | 0 | 23µM | 0 | 16µM
Cc1nc2nc(SCC(=O)NC3CCC(C)CC3)nn2c(C)c1Cc1ccccc1 (stereo unspecified) | - | - | - | ? | - | 18µM
CC[C@H](C)Cc1cn([C@@H](CCCN=C(NC(=O)OC(C)(C)C)NC(=O)OC(C)(C)C)C(=O)NCCCCCCCCCCC(=O)N2CCN(C(=O)OC(C)(C)C)CC2)nn1 | 0 | 7.3µM | - | 7.3µM | - | 9.2µM
CCCCCC/C=C1\CC(C(=O)OCC)Oc2ccccc21 (stereo not drawn) (tested in a mixture with another compound) | - | - | 0 | - | 0 | -
CN(C)S(=O)(=O)c1ccc(NC(=O)N2CCN(c3cccc(C(F)(F)F)c3)CC2)cc1 | 0 | ? | ? | 2.59µM | 10µM | 3.66µM
NC(=O)c1ccccc1NC(=O)Nc1cccc(Cl)c1 | 0 | 0 | ? | ? | 0 | 12µM
CCOC(=O)C1=C(c2ccccc2)c2cc(OC)ccc2OC1C(=O)OCC (stereo unspecified) | - | - | 0 | - | 0 | -
COc1ccc(OC)c(C2CC(=O)c3c([nH]c(C(=O)OCC4CCCCC4)c3C)C2)c1 (stereo unspecified) | - | - | - | ? | - | 20.6µM
COc1cc(NC(=O)Cn2cnc3c(SC)nc(N)nc32)cc(OC)c1OC | 0 | 0 | - | 0 | - | 0
COc1ccc(-c2c(C(=O)c3ccccc3)[nH]c(N)c2C(=O)c2ccc(Br)cc2)cc1OC | 0 | - | - | ? | - | ?
CCCOC(=O)Cn1cnc2scc(-c3ccc(OC)cc3)c2c1=O | 0 | 0 | 0 | 0 | 0 | 0
CCC1CCCCN1C(=O)CSc1nnc(-c2ccc(OC)cc2)o1 (stereo unspecified) | 0 | 0 | 0 | 21µM | 0 | ?
O=c1cc(-c2ccccc2Cl)oc2ccc([N+](=O)[O-])c(O)c12 | 0 | 0 | 0 | ? | 0 | ?
OC(CNCc1ccccc1F)COc1cccc2ccccc12 (stereo unspecified) | -69.8 | 0 | 0 | ? | 0 | ?
COc1ccc(CCNC(=O)CCSc2nc(-c3ccco3)cc(C(F)(F)F)n2)cc1OC | ? | ? | 0 | 16.4µM | 0 | 14.6µM
CN(Cc1ccccc1)C(=O)c1[nH]cnc1C(=O)NCCCCCNC(=O)OC(C)(C)C | 0 | 0 | - | 18.4µM | - | ?
Cc1ccccc1CN1CCN(C(=O)c2ccco2)CC1 | 0 | ? | 0 | ? | 0 | 0
C=C[C@@H]1c2ccccc2N(S(=O)(=O)c2ccc(C)cc2)[C@H](c2ccc(OC(C)=O)cc2)C1(C#N)C#N | 0 | 0 | - | 16µM | - | 16µM
CCCC1NC(=O)c2cc3ccccc3cc2-n2c1nc1cc(F)ccc1c2=O (stereo unspecified) | 0 | - | - | 21µM | - | ?
Cc1ccc(CNC(=O)CCc2c(C)nc3nc(C)nn3c2C)cc1 | - | - | - | 0 | - | 0
O=C1CCN(CC2CCCCC2)C=C1C(=O)c1ccccc1 | ? | - | - | 0 | - | 0
C[C@H](NC(=O)c1nc[nH]c1C(=O)N[C@H](C)c1ccccc1)C(=O)OCc1ccccc1 | 0 | ? | 0 | 0 | 0 | 0
COc1ccc(C(=S)N2CCCC2)cc1OC | 0 | 0 | 0 | 0 | 0 | 0
O=C(CN1CCN(S(=O)(=O)c2cccs2)CC1)NCC1CCCCC1 | 0 | 0 | - | 0 | - | 0
SMILES | IL-1B inflam inh | ELG1 repair inh | RORg inh | TDP1 cell noCPT | Gal4-VP16 FLuc | TDP1 cell CPT
COc1cc2[nH]c(C(=O)N3CC(C)OC(C)C3)cc2c(OC)c1OC (stereo unspecified) | 0 | 0 | 0 | 0 | 0 | 0
CCOC(=O)N/N=C1/C[C@@H](O)[C@@H](O)[C@@H]2[C@@H]3C(=O)N(C4CCCCC4)C(=O)[C@H]3CC[C@H]12 | - | - | 0[10 µM] | - | 0[10 µM] | -
Cc1ccccc1N1CCN(C2CCCN(C(=O)c3cnsn3)C2)CC1 (stereo unspecified) | 0 | 0 | 0 | 0 | 0 | ?
Cc1sc2nc(SCC(=O)N3CCCC3)[nH]c(=O)c2c1C | 0 | 0 | 0 | ? | 0 | 26µM
CC(=O)Nc1cc(C(=O)Nc2ccc3c(c2)N(C)C(=O)c2ccccc2S3)ccc1C | - | - | - | 0.92µM | - | 1.6µM
CN(C)c1cccc(C(=O)OCC(=O)NC2CCCC2)c1 | 0 | 0 | 0 | 0 | 0 | 0
CC(C)Cc1nn2c(=O)cc(COC(=O)c3ccc4c(c3)OCO4)nc2s1 | - | - | - | 0 | - | ?
COc1ccc(S(=O)(=O)NCCOc2ccccc2)cc1OC | 0 | 0 | 0 | 0 | ? | 0
Cc1ccc(CNC(=O)C(=O)NCC2OCCN2S(=O)(=O)c2ccc3c(c2)OCCO3)cc1 (stereo unspecified) | 0 | ? | 0 | 0 | 0 | 26µM
Cc1csc(NC(=O)C2CC(=O)N(c3ccc4c(c3)OCCO4)C2)n1 (stereo unspecified) | 0 | 0 | - | 0 | - | 0

Compound activity (PubChem BioAssay)
